# ChEMBL document CHEMBL4513216, “Probing the Open Global Health Chemical Diversity Library for Multistage-Active Starting Points for Next-Generation Antimalarials” (ACS Infect Dis, 2020)
# In all, about 69,000 compounds went through this assay and about 8,600 (12%) showed an effect of 50% or more. What follows is part of a selection rich in strong results, with near analogues and random picks from the rest.
# Tested on: Plasmodium berghei
# Experiment: Screen against P. berghei liver stage (PbLuc), transformed with Luciferase, at 10uM
# Type: functional, HepG2
# Conditions: tested at 10 uM
row,Structure (SMILES),INHIBITION
1,CN(C)CCNC(=O)[C@H]1C[C@H]2CN(C(=O)NC3CCCC3)C[C@@H]1O2,6.83%
2,CCc1nccn1CCCNC(=O)c1cnn(-c2ccccc2OC)c1,-1.45%
3,CCc1nc(C)c(C(=O)NCCN2CCCC2)s1,-19.9%
4,CCn1cc(C(=O)Nc2cc(C)ccc2C)cn1,3.04%
5,CC(C)N1CCN(C(=O)c2ccc(Cn3ccccc3=O)o2)CC1,14.115%
6,CCN1CCC2(CC1)CC(NC(=O)c1c[nH]cn1)c1ccccc1O2 (stereo unspecified),44.8%
7,Cc1ccc(CN(Cc2ccccn2)C(=O)C2CCCCCN2C)s1 (stereo unspecified),27.6%
8,CCn1cc(CNC(=O)C2CCCC2)cn1,38.3%
9,O=C1NCCCCC1NC(=O)N1CCCc2ccccc21 (stereo unspecified),34.2%
10,COc1ccc2c(c1)C(C(=O)N(C)CCn1ccnc1C)CC(=O)N2 (stereo unspecified),13.7%
11,O=C(CCn1cccn1)NCC(c1cccs1)N1CCCC1 (stereo unspecified),66.9%
12,Fc1cccc(CN2CCC(c3cc4ncccc4cn3)CC2)c1F,52.7%
13,CC(C)N(Cc1ccccc1)Cc1nnsc1Cl,-37.8%
14,NC(=O)c1cc(CC2CCCN(c3cnccn3)C2)ncn1 (stereo unspecified),-32.7%
15,O=C(O)[C@@H]1CN(C(=O)CCN2CCCCC2)C[C@H]1c1ccccc1,-24%
16,O=C(COc1ccc2c(c1)OCC2O)NCc1ccco1 (stereo unspecified),10.6%
17,CCC[C@@H]1CN(Cc2ccccc2C#N)C[C@H]1NC(C)=O,17.5%
18,CCCOCCN1CCC2(CC1)CC(=O)N(Cc1cc(F)cc(F)c1)C2,64.1%
19,CCc1nn(C)c(Cl)c1CN1CCCC2(C1)CN(C)C(=O)O2 (stereo unspecified),14.9%
20,NC(=O)c1ccc(N2CCCCC2)c(NC(=O)c2cc(Br)ccc2F)c1,86.8%
21,CCC(CN1CCN(C)CC1)NC(=O)C1(c2cccc(F)c2)CC1 (stereo unspecified),37.5%
22,CCCN(Cc1cccc(OCCO)c1)Cc1ccccc1OC,25%

row,Structure (SMILES),INHIBITION
1,Cc1ncc2c(n1)CN(Cc1nc3c(F)cccc3[nH]1)CC2,0.902%
2,O=C1CCC(=O)N1Cc1ccc(C(=O)N2CCCC2c2cccs2)cc1 (stereo unspecified),-21.9%
3,CC(NCCCN1CCCN(C)CC1)C(C)(C)C (stereo unspecified),26%
4,Cc1cnn(CC2CCCN2C(=O)c2ccccc2-n2cnnn2)c1 (stereo unspecified),-33.9%
5,c1cnc(N2CCCC3(CCN(c4ncccn4)C3)C2)nc1 (stereo unspecified),44.8%
6,Cc1nc(N2CCOCC2)nc2c1CN(C(=O)C(C)C)CC2,5.04%
7,Cc1ccnc(C2(C)CCCN2C(=O)c2cnccn2)n1 (stereo unspecified),6.32%
8,Cn1ccnc1CN1CCN(Cc2ccccc2)[C@@H]2CS(=O)(=O)C[C@@H]21,46.7%
9,CNc1ncccc1CN1CCCCC1c1cc(C)n2ccnc2n1 (stereo unspecified),13%
10,Cn1ccnc1CNc1nccc(-c2ncnn2C)n1,-29%
11,O=C1CO[C@@H]2CN(CC3CC3)C[C@H]2N1Cc1cccc(F)c1,75.4%
12,CCOc1ccc(NC(=O)N(CCN(C)C)C(C)c2ccncc2)cc1 (stereo unspecified),14.3%
13,Cc1ccc2c(c1)C(NC(C)C)CC21CCNCC1 (stereo unspecified),-46.4%
14,Cc1ccc(NC2CCCN(Cc3ccc(Cl)cc3)C2)nn1 (stereo unspecified),-20%
15,Cc1ccc(CN(CC(=O)NC2CCOCC2)c2ccc(F)cc2)o1,67.8%
16,O=C(CCOc1cccc(F)c1)N1CCCC(n2cccn2)C1 (stereo unspecified),-18%
17,Cc1cc(C)nc(C2CCCN2C(=O)c2cnco2)n1 (stereo unspecified),12.8%
18,CC(C)c1nc2n(n1)CC(Nc1ncnc3ccccc13)CC2 (stereo unspecified),80.5%
19,CC(C)(C)OC(=O)N1CCN(c2ccc(F)cc2)CC1C(=O)O (stereo unspecified),-5.8%
20,Cc1ccc(OC(C)CNC(=O)c2c[nH]nn2)cc1 (stereo unspecified),0.0944%
21,CC(C(=O)NCc1ccc(N2CCN(C)CC2)nc1)n1cccn1 (stereo unspecified),2.243%
22,Cc1ccc(NC(=O)c2ccc(=O)n(CC(=O)NC3CCCC3)n2)cc1,16.2%

row,Structure (SMILES),INHIBITION
1,Cc1csc(CN(C)CCOc2ccccc2)n1,-4.23%
2,CCC(C)C(=O)N(CC(=O)OC)c1cccc(C)n1 (stereo unspecified),10.6%
3,CC(C#N)CSc1ccccc1NCC(=O)NC1CCCCC1 (stereo unspecified),54.4%
4,CCCN1CCc2nc(SCc3ccc(F)cc3)[nH]c(=O)c2C1,20%
5,CN(CCNC(=O)c1cnc(-c2ccncc2)nc1)S(C)(=O)=O,25.1%
6,Cn1ncc2c(NCCn3cccc3)nc(C3CCCC3)nc21,29.4%
7,O=C(c1cc2c(s1)CCC2)N1CCC(c2ccncc2)CC1,32.3%
8,Cc1cccc(C(=O)N2CC[C@]3(C[C@H](OCc4ccccn4)CO3)C2)c1,71.9%
9,Cc1nnsc1C(=O)N1CC(c2nc3ccccc3[nH]2)C1,49.4%
10,Cn1c(N2CCOCC2)nc2cc(C(=O)N3CCCOCC3)ccc21,-24.6%
11,O=C(CO)N1CCCC(N2CCN(c3ccccc3F)CC2)C1 (stereo unspecified),65.6%
12,c1cnc(-c2nc(CN3CCN(CC4CC4)CC3)cs2)nc1,77.85%
13,Cc1ccnc(N2CCN(Cc3ccccc3)CC(O)C2)c1 (stereo unspecified),43.9%
14,CSc1ccc(NS(=O)(=O)c2cnn(C)c2)cn1,1.81%
15,O=C(NC1CCS(=O)(=O)C1)N1CCN(c2cnccn2)CC1 (stereo unspecified),33%
16,CNC(=O)N1CCc2cc(C(=O)N(C)C)c(NCC3CC3)nc2CC1,-25%
17,Cc1cc(C)c(-n2cc(CCO)cn2)cc1C,-50.3%
18,Cc1nnc(C(C)Nc2cccc(COCCc3ccccc3)c2)o1 (stereo unspecified),19.7%
19,CN(C)c1cc(C(=O)N2CCN(c3nccs3)CC2)ccn1,-43.9%
20,O=C1COC2(CCN(c3ccccn3)CC2)CN1,-23.3%
21,Cc1cnn(-c2cccc(N3CCCC3)n2)c1,30.3%
22,Cc1nc(CN2CCC(c3nc4ccccc4n3C)CC2)co1,42.3%

row,Structure (SMILES),INHIBITION
1,Cc1nc(N2CCOCC2)nc2c1CCN(C(=O)C1(C#N)CC1)CC2,30.3%
2,CC(C)CN1CC(C(=O)NCc2cccnc2-n2cccn2)CC1=O (stereo unspecified),19.5%
3,O=C(Cn1nnc(-c2ccc(F)cc2)n1)N1CCOCC(O)C1 (stereo unspecified),38.6%
4,CN1CCCc2cc(NC(=O)N3CCOC(C(N)=O)C3)ccc21 (stereo unspecified),68.5%
5,CC(C)NC(=O)c1cc2c(c3ccccc3n2C)n1C(=O)N(C)C,36.9%
6,CCn1nc(C)c2nc(C)nc(NCCCn3cccn3)c21,39.1%
7,CCOc1ccc(CN2CCC(c3nc(C)cc(C)n3)C2)cc1CO (stereo unspecified),44.05%
8,CCn1nc(C)c2c1cnn2CCNS(C)(=O)=O,16.8%
9,COCCNc1ccccc1CNC(=O)C1CCCOC1 (stereo unspecified),35.1%
10,O=C(Nc1cnn(CC(F)F)c1)c1cccc(-n2cnnn2)c1,20.6%
11,COc1ccccc1CNc1ccc2nncn2n1,-33.8%
12,O=C(c1ccc2[nH]cnc2c1)N1CCC(COc2ccccn2)CC1,32.3%
13,c1csc(SCC2CN=C(N3CCOCC3)S2)c1 (stereo unspecified),-12.9%
14,c1ccc(-c2cnc(CNC3CCCN(c4cccnn4)C3)o2)cc1 (stereo unspecified),51.2%
15,O=C(COCC1CC[C@H]2[C@H](CCN2c2ncccn2)O1)N1CCCC1 (stereo partly specified),7.31%
16,COc1cccc(OCC2CCCN(C(=O)c3cc(C)n[nH]3)C2)c1 (stereo unspecified),10.5%
17,CCN(C(=O)C1CC1)C(c1cccnc1)c1ccc2c(c1)CCO2 (stereo unspecified),21.8%
18,O=C(NCC1CCOC1)Nc1ccc(Oc2ccc(F)cc2)nc1 (stereo unspecified),3.67%
19,CC(C)N1CCc2[nH]nc(C(=O)N3CCOCC3)c2C1,-1.12%
20,CC(=O)N1CCCC1c1nc(C)no1 (stereo unspecified),7.05%
21,CC(C)(C)n1ncc(NCC(O)c2ccc(F)c(F)c2)c(Cl)c1=O (stereo unspecified),84.5%
22,O=C(CN1C(=O)CCC1=O)N1CCOCC1,59.8%

row,Structure (SMILES),INHIBITION
1,Cc1cnn(CC2CCCN2C(=O)c2cccc3[nH]ncc23)c1 (stereo unspecified),24.5%
2,O=C1CC(c2cccs2)Cc2[nH]c(=O)c(C(=O)NC3CCCC3)cc21 (stereo unspecified),59.5%
3,Cc1ccc(C(=O)Nc2cc(C(N)=O)ccc2CN(C)C)cc1Cl,16.4%
4,NCc1cnn(-c2ccccc2C(=O)NCCCn2ccnc2)c1,54.6%
5,COc1ccc(C(C(=O)O)N(C)CCN2CCCC2)c(C)c1 (stereo unspecified),52.8%
6,CCn1nc2c(cc1=O)CN(CC(=O)Nc1nc(C)c(C)s1)CC2,-0.188%
7,Cc1ccc(Br)cc1S(=O)(=O)NCCc1nnc[nH]1,23.5%
8,O=C(Nc1cnn(CCN2CCOCC2)c1)c1ccccc1Cl,-13.4%
9,Cc1cnccc1NCCNC1CCN(CC(C)C)CC1,-58.7%
10,CC(C)c1cc(C(=O)N2C[C@@H]3CC[C@H]2CN(Cc2cccnc2)C3)no1,2.02%
11,CN(Cc1cc(C(C)(C)C)n[nH]1)C(=O)CCC(=O)NC1CCCC1,32.1%
12,Cc1nc(CN2CCCN(CCOc3cccc(C#N)c3)CC2)no1,20.1%
13,COc1ccc(-c2n[nH]c(C)c2CC(=O)NCC2CCOCC2)cc1,51.9%
14,CC(C)C(=O)N1CC[C@H]2N(C)CC[C@@]2(C(=O)Nc2ccccc2)CC1,44.8%
15,Cc1cc(NC(=O)C(c2cccc(F)c2)N2CCOCC2)sn1 (stereo unspecified),-22.8%
16,CC(C)c1nc(CN2CCC(c3ccnn3CCO)CC2)no1,38.5%
17,CCNC(=O)c1ncn2c1CN(C)S(=O)(=O)c1ccccc1-2,-1.53%
18,COc1cc(C)ccc1S(=O)(=O)N1CC[C@](C)(O)[C@H](C)C1,25.5%
